The full data set covers some 8,800 targets. This sample favours those with a hit. About 0.5% of all pairs of compound and target were hits. Unmarked numbers belong to inactive results.
Key:
Experiment in all cases: log2 fold change, soluble protein after heating vs DMSO (PISA); higher = thermal stabilisation; K562 lysate, 10 uM; active = over 0.2 and 3.5 SD of the protein, either way, in both replicates (recomputed)
vemurafenib = compound: CCCS(=O)(=O)Nc1ccc(F)c(C(=O)c2c[nH]c3ncc(-c4ccc(Cl)cc4)cc23)c1F [vemurafenib]
Outline: (§1)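 Log-two fold change in thermal stability relative to solvent controls is reported from duplicates. For each sample, crude K562 extract from dounce-homogenised pellets in PBS pH 7.4 with 1 mM MgCl2, at 1 mg/mL protein, was treated with 10 μM compound for 30 min. Aliquots heated for 3 min across 48°C-58°C were pooled, brought to 0.5% NP-40 at 4°C and cleared at 21,000xg for 90 min. The supernatant was quantified by TMTpro 16plex LC-MS/MS with channel sums equalised.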

[1] = compound: CCCS(=O)(=O)Nc1ccc(F)c(C(=O)c2c[nH]c3ncc(Cl)cc23)c1F
Outline: as §1

barasertib = compound: CCN(CCCOc1ccc2c(Nc3cc(CC(=O)Nc4cccc(F)c4)[nH]n3)ncnc2c1)CCOP(=O)(O)O [barasertib]
Outline: as §1

[2] = compound: CC[C@@H]1C(=O)N(C)c2cnc(Nc3ccc(C(=O)NC4CCN(C)CC4)cc3OC)nc2N1C1CCCC1
Outline: as §1

volasertib = compound: CC[C@@H]1C(=O)N(C)c2cnc(Nc3ccc(C(=O)N[C@H]4CC[C@H](N5CCN(CC6CC6)CC5)CC4)cc3OC)nc2N1C(C)C [volasertib]
Outline: as §1

[3] = compound: CCn1c(C(=O)N(C2CC2)C2CC2)cc2c3c(ncn3C)c(Nc3cc(C)n(C)n3)nc21
Outline: as §1

[4] = compound: CCn1cc(-c2ccnc3[nH]c(-c4cccc(CN(C)C)c4)cc23)c(-c2ccc(NC(=O)N(C)C)cc2)n1
Outline: as §1

[5] = compound: CN1CCC(CNc2ccc3ncc(-c4cccc(OC(F)(F)F)c4)n3n2)CC1
Outline: as §1

saracatinib = compound: CN1CCN(CCOc2cc(OC3CCOCC3)c3c(Nc4c(Cl)ccc5c4OCO5)ncnc3c2)CC1 [saracatinib]
Outline: as §1

sotrastaurin = compound: CN1CCN(c2nc(C3=C(c4c[nH]c5ccccc45)C(=O)NC3=O)c3ccccc3n2)CC1 [sotrastaurin]
Outline: as §1

alvocidib = compound: CN1CC[C@H](c2c(O)cc(O)c3c(=O)cc(-c4ccccc4Cl)oc23)[C@H](O)C1 [alvocidib]
Outline: as §1

Tubastatin A = compound: CN1CCc2c(c3ccccc3n2Cc2ccc(C(=O)NO)cc2)C1 [Tubastatin A]
Outline: as §1

[6] = compound: CNC(=O)C1=CC=CC=C1NC2=NC(=NC=C2Cl)NC3=C(C=C(C=C3)N4CCOCC4)OC
Outline: as §1

defactinib = compound: CNC(=O)c1ccc(Nc2ncc(C(F)(F)F)c(NCc3nccnc3N(C)S(C)(=O)=O)n2)cc1 [defactinib]
Outline: as §1

[7] = compound: CNc1nc(-c2ccc3c(N)n[nH]c3c2)cc(N2C[C@@H](C(=O)NC3CCCCC3)CC[C@H]2C)n1
Outline: as §1

encorafenib = compound: COC(=O)N[C@@H](C)CNc1nccc(-c2cn(C(C)C)nc2-c2cc(Cl)cc(NS(C)(=O)=O)c2F)n1 [encorafenib]
Outline: as §1

[8] = compound: COC(=O)[C@H](CCSC)NC(=O)C1=C(C=C(C=C1)NC[C@H](CS)N)C2=CC=CC=C2
Outline: as §1

alisertib = compound: COc1cc(Nc2ncc3c(n2)-c2ccc(Cl)cc2C(c2c(F)cccc2OC)=NC3)ccc1C(=O)O [alisertib]
Outline: as §1

[9] = compound: COc1cc2nc(-c3cc(F)ccc3O)nc(N[C@@H]3CNC[C@H]3C(C)(C)O)c2cc1OC
Outline: as §1

gefitinib = compound: COc1cc2ncnc(Nc3ccc(F)c(Cl)c3)c2cc1OCCCN1CCOCC1 [gefitinib]
Outline: as §1

UniProt P12081, sequence (P12081 whole entry, looked up): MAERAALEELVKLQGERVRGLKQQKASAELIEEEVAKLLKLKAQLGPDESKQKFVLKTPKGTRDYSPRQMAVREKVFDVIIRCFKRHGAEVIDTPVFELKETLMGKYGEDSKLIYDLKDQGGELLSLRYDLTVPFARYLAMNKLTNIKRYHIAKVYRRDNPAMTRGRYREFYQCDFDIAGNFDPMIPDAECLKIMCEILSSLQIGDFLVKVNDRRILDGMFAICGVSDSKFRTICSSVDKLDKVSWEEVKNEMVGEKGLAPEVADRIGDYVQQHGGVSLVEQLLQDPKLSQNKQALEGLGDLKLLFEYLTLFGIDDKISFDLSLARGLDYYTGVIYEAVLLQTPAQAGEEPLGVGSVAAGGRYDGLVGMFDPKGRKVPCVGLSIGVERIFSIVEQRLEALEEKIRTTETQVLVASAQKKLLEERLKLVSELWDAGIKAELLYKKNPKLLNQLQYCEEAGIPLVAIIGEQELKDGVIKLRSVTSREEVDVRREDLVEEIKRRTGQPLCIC
UniProt P17096, sequence (P17096 whole entry, looked up): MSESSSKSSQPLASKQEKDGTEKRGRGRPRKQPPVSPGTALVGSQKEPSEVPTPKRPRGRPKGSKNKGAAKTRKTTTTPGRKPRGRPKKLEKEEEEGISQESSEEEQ
UniProt Q9Y5Q8, sequence (Q9Y5Q8 whole entry, looked up): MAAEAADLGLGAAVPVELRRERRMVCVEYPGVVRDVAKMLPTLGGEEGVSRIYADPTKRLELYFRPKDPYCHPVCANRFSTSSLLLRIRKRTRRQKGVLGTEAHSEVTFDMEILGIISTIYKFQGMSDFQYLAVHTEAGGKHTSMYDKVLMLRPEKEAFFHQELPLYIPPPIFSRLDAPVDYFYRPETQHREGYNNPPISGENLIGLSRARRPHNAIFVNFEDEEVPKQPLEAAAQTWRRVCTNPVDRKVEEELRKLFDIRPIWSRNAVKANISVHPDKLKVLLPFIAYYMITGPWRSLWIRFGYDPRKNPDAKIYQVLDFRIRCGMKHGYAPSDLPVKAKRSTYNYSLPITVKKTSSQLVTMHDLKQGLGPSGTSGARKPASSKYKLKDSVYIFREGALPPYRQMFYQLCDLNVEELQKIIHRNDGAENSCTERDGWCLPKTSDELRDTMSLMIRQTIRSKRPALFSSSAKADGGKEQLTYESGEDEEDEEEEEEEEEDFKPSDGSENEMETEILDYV
UniProt Q8N201, sequence (Q8N201 whole entry, looked up): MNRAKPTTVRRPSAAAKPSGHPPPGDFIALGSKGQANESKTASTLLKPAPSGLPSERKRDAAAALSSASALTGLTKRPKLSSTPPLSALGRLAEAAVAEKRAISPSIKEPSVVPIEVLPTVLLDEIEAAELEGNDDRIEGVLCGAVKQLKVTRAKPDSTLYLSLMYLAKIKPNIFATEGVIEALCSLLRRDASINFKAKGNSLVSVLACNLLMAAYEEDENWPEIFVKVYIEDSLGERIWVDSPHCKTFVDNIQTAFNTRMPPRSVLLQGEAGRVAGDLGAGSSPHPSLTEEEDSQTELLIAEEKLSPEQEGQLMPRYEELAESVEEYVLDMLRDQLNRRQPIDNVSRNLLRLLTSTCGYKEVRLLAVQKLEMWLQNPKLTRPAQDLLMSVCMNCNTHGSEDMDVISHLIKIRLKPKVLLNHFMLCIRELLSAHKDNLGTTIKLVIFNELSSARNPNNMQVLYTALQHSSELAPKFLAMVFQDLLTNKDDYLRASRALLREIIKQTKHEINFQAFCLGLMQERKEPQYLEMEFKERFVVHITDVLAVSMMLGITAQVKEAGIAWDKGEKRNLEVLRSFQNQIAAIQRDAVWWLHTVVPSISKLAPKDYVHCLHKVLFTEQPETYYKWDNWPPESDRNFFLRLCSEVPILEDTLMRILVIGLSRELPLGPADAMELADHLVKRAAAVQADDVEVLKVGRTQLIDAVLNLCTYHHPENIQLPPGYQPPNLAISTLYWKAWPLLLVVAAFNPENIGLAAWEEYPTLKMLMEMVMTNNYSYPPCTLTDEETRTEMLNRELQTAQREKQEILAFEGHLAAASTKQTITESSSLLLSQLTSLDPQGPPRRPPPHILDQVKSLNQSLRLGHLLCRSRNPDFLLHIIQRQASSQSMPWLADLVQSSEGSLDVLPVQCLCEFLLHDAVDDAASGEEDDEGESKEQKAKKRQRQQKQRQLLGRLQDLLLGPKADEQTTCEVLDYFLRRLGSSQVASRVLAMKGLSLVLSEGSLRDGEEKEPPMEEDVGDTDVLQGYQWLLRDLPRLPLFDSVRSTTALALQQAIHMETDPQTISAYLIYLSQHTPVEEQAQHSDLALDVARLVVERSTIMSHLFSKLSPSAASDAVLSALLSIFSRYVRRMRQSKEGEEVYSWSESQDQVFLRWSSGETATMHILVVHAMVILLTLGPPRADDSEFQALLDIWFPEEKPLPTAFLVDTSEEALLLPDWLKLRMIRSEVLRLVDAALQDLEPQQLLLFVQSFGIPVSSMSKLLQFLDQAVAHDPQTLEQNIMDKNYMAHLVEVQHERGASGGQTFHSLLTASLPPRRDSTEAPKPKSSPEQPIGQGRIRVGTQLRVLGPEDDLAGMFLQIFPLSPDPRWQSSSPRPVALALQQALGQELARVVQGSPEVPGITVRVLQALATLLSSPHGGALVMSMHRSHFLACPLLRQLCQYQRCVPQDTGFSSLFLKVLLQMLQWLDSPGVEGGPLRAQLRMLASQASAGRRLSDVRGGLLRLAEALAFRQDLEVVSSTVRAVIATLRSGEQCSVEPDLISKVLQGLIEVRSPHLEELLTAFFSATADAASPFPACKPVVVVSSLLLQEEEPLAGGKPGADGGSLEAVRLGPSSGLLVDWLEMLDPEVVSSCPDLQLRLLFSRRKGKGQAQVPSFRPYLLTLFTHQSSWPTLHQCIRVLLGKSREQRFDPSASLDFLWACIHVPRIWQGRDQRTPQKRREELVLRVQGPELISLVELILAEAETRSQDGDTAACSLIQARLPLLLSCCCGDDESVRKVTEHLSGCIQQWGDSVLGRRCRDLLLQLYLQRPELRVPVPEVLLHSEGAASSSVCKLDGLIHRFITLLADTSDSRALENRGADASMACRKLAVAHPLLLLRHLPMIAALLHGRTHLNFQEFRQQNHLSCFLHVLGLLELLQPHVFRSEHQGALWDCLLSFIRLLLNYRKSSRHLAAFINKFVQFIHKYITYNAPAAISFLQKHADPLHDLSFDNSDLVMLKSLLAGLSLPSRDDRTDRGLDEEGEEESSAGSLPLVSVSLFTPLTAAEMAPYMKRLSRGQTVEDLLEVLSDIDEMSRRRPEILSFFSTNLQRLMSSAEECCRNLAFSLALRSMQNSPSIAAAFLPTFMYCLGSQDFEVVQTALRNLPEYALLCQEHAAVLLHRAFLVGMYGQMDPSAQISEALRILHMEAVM
UniProt Q8TDG4, sequence (Q8TDG4 whole entry, looked up): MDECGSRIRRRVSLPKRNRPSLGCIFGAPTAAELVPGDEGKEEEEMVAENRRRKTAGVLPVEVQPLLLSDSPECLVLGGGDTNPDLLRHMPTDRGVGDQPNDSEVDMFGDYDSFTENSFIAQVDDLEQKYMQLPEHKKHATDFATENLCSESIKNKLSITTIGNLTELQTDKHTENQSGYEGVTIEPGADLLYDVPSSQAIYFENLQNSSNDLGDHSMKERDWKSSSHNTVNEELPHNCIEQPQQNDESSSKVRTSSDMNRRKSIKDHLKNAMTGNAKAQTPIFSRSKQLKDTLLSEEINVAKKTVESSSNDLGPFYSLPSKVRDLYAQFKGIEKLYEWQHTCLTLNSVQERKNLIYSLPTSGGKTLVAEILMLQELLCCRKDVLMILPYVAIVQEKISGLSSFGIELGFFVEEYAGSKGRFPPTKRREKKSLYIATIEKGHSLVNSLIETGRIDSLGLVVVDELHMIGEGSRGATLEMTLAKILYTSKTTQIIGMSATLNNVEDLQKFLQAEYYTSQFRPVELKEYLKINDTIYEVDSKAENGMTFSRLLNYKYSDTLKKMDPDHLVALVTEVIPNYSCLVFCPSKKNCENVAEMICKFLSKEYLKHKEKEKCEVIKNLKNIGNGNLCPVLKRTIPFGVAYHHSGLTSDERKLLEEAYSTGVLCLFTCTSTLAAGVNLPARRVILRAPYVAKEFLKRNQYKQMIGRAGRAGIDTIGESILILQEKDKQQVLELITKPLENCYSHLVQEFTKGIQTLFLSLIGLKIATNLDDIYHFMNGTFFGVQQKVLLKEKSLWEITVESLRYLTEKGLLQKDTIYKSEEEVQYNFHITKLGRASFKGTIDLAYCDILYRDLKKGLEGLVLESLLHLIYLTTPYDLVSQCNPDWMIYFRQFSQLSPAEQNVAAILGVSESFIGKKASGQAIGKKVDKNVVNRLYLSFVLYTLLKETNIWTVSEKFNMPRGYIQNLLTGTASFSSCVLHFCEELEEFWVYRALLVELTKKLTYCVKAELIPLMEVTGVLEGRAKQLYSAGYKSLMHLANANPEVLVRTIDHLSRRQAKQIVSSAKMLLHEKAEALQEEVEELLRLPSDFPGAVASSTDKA
UniProt Q9BX10, sequence (Q9BX10 whole entry, looked up): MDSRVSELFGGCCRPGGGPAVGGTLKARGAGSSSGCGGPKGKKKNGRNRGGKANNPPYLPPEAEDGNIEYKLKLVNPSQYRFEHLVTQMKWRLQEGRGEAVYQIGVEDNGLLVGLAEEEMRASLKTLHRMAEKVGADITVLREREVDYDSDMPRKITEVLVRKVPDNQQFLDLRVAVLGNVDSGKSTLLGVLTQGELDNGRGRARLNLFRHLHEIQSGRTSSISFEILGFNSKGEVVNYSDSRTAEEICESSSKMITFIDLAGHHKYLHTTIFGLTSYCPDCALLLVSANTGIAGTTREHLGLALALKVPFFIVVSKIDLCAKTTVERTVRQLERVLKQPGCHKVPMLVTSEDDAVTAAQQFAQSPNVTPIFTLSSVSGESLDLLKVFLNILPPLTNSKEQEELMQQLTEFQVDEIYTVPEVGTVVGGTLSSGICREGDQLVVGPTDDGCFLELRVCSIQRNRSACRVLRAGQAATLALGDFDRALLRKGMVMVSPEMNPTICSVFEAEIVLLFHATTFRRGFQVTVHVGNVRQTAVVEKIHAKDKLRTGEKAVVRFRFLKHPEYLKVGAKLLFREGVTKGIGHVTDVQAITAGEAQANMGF

Target	log2 fold change (vemurafenib)	log2 fold change [1]	log2 fold change (barasertib)	log2 fold change [2]	log2 fold change (volasertib)	log2 fold change [3]	log2 fold change [4]	log2 fold change [5]	log2 fold change (saracatinib)	log2 fold change (sotrastaurin)	log2 fold change (alvocidib)	log2 fold change (Tubastatin A)	log2 fold change [6]	log2 fold change (defactinib)	log2 fold change [7]	log2 fold change (encorafenib)	log2 fold change [8]	log2 fold change (alisertib)	log2 fold change [9]	log2 fold change (gefitinib)
GLUD2 (UniProt P49448)	0.177	-0.042	-0.069	0.02	-0.145	-0.031	-0.024	0.046	0.007	-0.039	-0.029	0.12	0.053	0.061	0.02	0.066	0.115	-0.06	-0.021	0.036
GTPBP2 (UniProt Q9BX10)	0.005	0.005	0.034	-0.03	-0.104	0.043	0.124	-0.074	0.047	0.043	-0.001	-0.045	0.039	0.018	-0.037	0.002	0.079	0.034	-0.07	0.058
GSK3A (UniProt P49840)	-0.013	0.006	-0.04	-0.015	-0.01	0.026	-0.133	0.154	0.01	0.535 (active)	0.53 (active)	-0.089	0.05	0.353	-0.042	0.161	-0.118	-0.03	-0.015	0.003
HELQ (UniProt Q8TDG4)	0.12	-0.064	0.036	0.048	0.01	-0.044	0.038	-0.104	-0.058	0.057	0.059	-0.016	0.045	0.037	0.054	0.046	0.09	0.132	-0.041	-0.177
HARS (UniProt P12081)	-0.024	-0.02	-0.031	-0.049	-0.006	0.012	0.023	-0.01	-0.021	0.009	0	0.001	-0.02	-0.02	-0.054	-0.03	0.254 (active)	0.003	0.015	0.007
GTF3C5 isoform 3 (UniProt Q9Y5Q8)	0.024	0.009	-0.011	0.006	-0.018	0.051	-0.025	0.017	0.031	-0.033	-0.005	-0.166	0.029	0.014	-0.012	0.01	0.153	0.004	0.001	-0.004
GNL3 (UniProt Q9BVP2)	0.051	0.041	0.032	-0.078	0.004	-0.07	0.129	-0.066	0.004	0.013	0.023	0.008	0.055	-0.002	0.038	0.014	0.252 (active)	-0.006	0.033	-0.029
ITPKA (UniProt P23677)	-0.007	0.019	0.041	-0.105	-0.065	-0.03	0	0.054	0.013	-0.045	-0.001	-0.194	-0.017	0.017	0.015	-0.021	0.375 (active)	-0.004	0	0.011
INTS1 (UniProt Q8N201)	0.042	-0.096	-0.01	0.044	-0.033	0.007	0.06	-0.041	0	-0.002	0.009	-0.028	0.013	0.019	0.004	0.028	-0.018	0.021	0.007	-0.04
GSTM4 (UniProt Q03013)	0.055	0.034	-0.044	0.024	0.03	0.009	-0.114	0.038	-0.13	-0.05	0.006	-0.012	0.029	0.006	0.077	-0.117	0.095	0.03	0.002	0.075
KDM5B isoform 2 (UniProt Q9UGL1)	0.043	0.073	0.039	0.138	0.071	-0.059	-0.107	-0.034	-0.113	-0.136	-0.048	0.021	-0.007	0.08	0.307	-0.094	0.075		0.014	
HMGA1 (UniProt P17096)	0.023	-0.011	-0.05	0.051	0.02	-0.04	-0.323 (active)	0.131	-0.001	0.012	-0.108	0.066	-0.001	-0.007	0.023	-0.005	-0.018	0.046	0.011	-0.027

Source: the supplement of paper PMC10849652
